Experimental data published in the supplement of paper PMC9694430.

Legend:
Assay in all cases: thermal shift delta Tm vs DMSO control; higher = stronger stabilization (binding)
Settings in all cases: 12.5 µM; protein concentration 2 µM
LOC_OS01G01410-cb001 = tested on: LOC_OS01G01410-cb001
Summary of the method: (§1)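 Heating from 25°C to 95°C at 0.05°C/s, fluorescence was recorded for 19.5 μl wells of 2 μM E. coli-expressed, purified rice kinase domain in 100 mM potassium phosphate pH 7.5, 150 mM NaCl, 10% glycerol and 5 × SYPRO Orange with compound in DMSO. Boltzmann fits gave melting temperatures for this differential scanning fluorimetry assay. The shift reported is the mean of three replicates against the DMSO-only protein.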

LOC_OS01G02750-cb003 = tested on: LOC_OS01G02750-cb003
Summary of the method: as §1

LOC_OS01G10900-cb004 = tested on: LOC_OS01G10900-cb004
Summary of the method: as §1

LOC_OS01G13800-cb001 = tested on: LOC_OS01G13800-cb001
Summary of the method: as §1

LOC_OS01G14860-cb001 = tested on: LOC_OS01G14860-cb001
Summary of the method: as §1

LOC_OS01G21960-cb002 = tested on: LOC_OS01G21960-cb002
Summary of the method: as §1

LOC_OS01G39600-cb002 = tested on: LOC_OS01G39600-cb002
Summary of the method: as §1

LOC_OS01G48390-cb002 = tested on: LOC_OS01G48390-cb002
Summary of the method: as §1

LOC_OS01G51400-cb002 = tested on: LOC_OS01G51400-cb002
Summary of the method: as §1

LOC_OS01G52050-cb004 = tested on: T1, LOC_OS01G52050-cb004
T1 sequence (whole entry): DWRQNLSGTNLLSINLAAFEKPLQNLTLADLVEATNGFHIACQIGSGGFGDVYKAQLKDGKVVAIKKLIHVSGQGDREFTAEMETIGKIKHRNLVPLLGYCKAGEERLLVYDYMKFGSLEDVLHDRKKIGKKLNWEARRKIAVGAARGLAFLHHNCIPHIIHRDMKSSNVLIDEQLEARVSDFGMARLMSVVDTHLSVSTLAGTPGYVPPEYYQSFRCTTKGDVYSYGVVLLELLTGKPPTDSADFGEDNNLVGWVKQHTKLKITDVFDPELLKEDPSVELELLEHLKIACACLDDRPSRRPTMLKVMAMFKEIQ
Summary of the method: as §1
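Note: purified Escherichia coli-expressed rice kinase domain construct.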

| Compound | thermal shift delta Tm (LOC_OS01G01410-cb001) | thermal shift delta Tm (LOC_OS01G02750-cb003) | thermal shift delta Tm (LOC_OS01G10900-cb004) | thermal shift delta Tm (LOC_OS01G13800-cb001) | thermal shift delta Tm (LOC_OS01G14860-cb001) | thermal shift delta Tm (LOC_OS01G21960-cb002) | thermal shift delta Tm (LOC_OS01G39600-cb002) | thermal shift delta Tm (LOC_OS01G48390-cb002) | thermal shift delta Tm (LOC_OS01G51400-cb002) | thermal shift delta Tm (LOC_OS01G52050-cb004) |
| --- | --- | --- | --- | --- | --- | --- | --- | --- | --- | --- |
| COc1ccc(S(=O)(=O)N(CCO)c2ccccc2CN(C)C/C=C/c2ccc(Cl)cc2)cc1 [KN-93 Phosphate] | 0.65 °C | 0.92 °C | 0.7 °C | -0.08 °C | 0.51 °C | 0.96 °C | -0.38 °C | 0.66 °C | 0.28 °C | 0.47 °C |
| Cc1cc(C(=O)Nc2nc3cccc(Cl)c3n2[C@@H]2CCCCN(C(=O)/C=C/CN(C)C)C2)ccn1 [Nazartinib (EGF816, NVS-816)] | 1.02 °C | 1.36 °C | 1.4 °C | 0.82 °C | 1.27 °C | 1.25 °C | 0.83 °C | 0.78 °C | 0.04 °C | 0.96 °C |
| CN(C)CCCn1cc(C2=C(c3c[nH]c4ccccc34)C(=O)NC2=O)c2ccccc21 | 0.25 °C | 0.71 °C | 0.3 °C | 0.25 °C | 1.17 °C | 2.73 °C | 0.78 °C | -0.07 °C | 0.26 °C | -0.04 °C |
| COc1ccc(-c2cc3nccn3c(Nc3ncccc3C(N)=O)n2)cc1OC | 1.05 °C | 1.45 °C | 1.83 °C | 0.09 °C | 6.47 °C | 2.98 °C | 0.18 °C | 1.07 °C | 0.17 °C | 2.44 °C |
| Cc1nc(-c2cn3c(n2)-c2ccc(-c4cnn(C(C)(C)C(N)=O)c4)cc2OCC3)n(C(C)C)n1 [Taselisib (GDC 0032)] | 2.11 °C | -0.1 °C | 0.24 °C | 0.32 °C | -0.05 °C | 0.03 °C | -0.05 °C | 0.45 °C | 0.03 °C | 0.13 °C |
| CS(=O)(=O)CCNCc1ccc(-c2ccc3ncnc(Nc4ccc(OCc5cccc(F)c5)c(Cl)c4)c3c2)o1 [Lapatinib] | 3.23 °C | 7.61 °C | 1.97 °C | 0.94 °C | 1.79 °C | 2.25 °C | 3.93 °C | 1.79 °C | 1.92 °C | 6.04 °C |
| CCCCNc1ncc(C(=O)NCc2ccc(-n3ccnc3)cc2)c(NC2CCC(O)CC2)n1 (stereo not given) | 3.78 °C | 2.44 °C | 0.58 °C | -0.06 °C | 4.73 °C | 1.72 °C | 2.74 °C | 2.96 °C | 0.43 °C | 7.56 °C |
| Cc1cc2c(F)c(Oc3ncnn4cc(OC[C@@H](C)OC(=O)[C@H](C)N)c(C)c34)ccc2[nH]1 | 1.74 °C | 0.78 °C | 0.61 °C | 0.4 °C | 0.52 °C | 0.54 °C | 0.75 °C | 0.96 °C | -0.47 °C | -0.05 °C |
| C=CC(=O)Nc1cccc(Oc2nc(Nc3ccc(N4CCN(C)CC4)cc3)nc3ccsc23)c1 | 2.67 °C | 1.02 °C | 2.04 °C | 0.55 °C | 0.91 °C | 1.61 °C | 0.15 °C | 1.38 °C | 0.79 °C | 1.94 °C |
